# In PubChem BioAssay:
# Activity calls are given as the source filed them.
# Columns and labels:
# [1] = test system: PRMT1 (protein arginine N-methyltransferase 1); assay: PRMT1 binders on small-molecule microarrays, primary screen, biochemical, small-molecule microarray, 635 nm fluorescence (AID 1088); conditions: small-molecule microarray binding, higher = more signal;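 also: binding of Prmt1 protein to compounds spotted on small-molecule microarray slides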
# [2] = yeast growth modulation, basal conditions, primary screen, YJM789 clinical isolate, OD600, 24 h (AID 1089);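 also: growth of clinical yeast isolate S. cerevisiae YJM 789 seeded 1000 cells per well; test concentration not given here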; conditions: S. cerevisiae YJM789 growth, higher = more signal, called active from +8 up or from −8 down
# [3] = fission yeast growth modulation, primary screen, strain 972, OD600, 24 h, no modulator (AID 1090);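 also: basal condition with compound alone and no growth modifier present; test concentration not given here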; conditions: S. pombe 972 growth, higher = more signal, called active from +8 up or from −8 down
# [4] = S. cerevisiae growth modulation with rapamycin, primary screen, strain BY4716, OD600, 96 h (AID 1091); conditions: higher = more signal, called active from +8 up or from −8 down; also: test concentration not given here
# [5] = target: Torsin-1A-interacting protein 2 (Homo sapiens) (UniProt Q8NFQ8); assay: LULL1 binders on small-molecule microarray, primary screen, cell lysate, human LULL1 lysate, 635/667 nm fluorescence (AID 1092); conditions: hLULL1 lysate binding, 635 nm fluorescence, higher = more signal;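 also: probe is lysate of COS7 cells overexpressing human LULL1; score merges per-feature 667 nm fluorescence with signal-to-noise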
# Sequence of Torsin-1A-interacting protein 2 (Homo sapiens) (Q8NFQ8 whole entry, looked up): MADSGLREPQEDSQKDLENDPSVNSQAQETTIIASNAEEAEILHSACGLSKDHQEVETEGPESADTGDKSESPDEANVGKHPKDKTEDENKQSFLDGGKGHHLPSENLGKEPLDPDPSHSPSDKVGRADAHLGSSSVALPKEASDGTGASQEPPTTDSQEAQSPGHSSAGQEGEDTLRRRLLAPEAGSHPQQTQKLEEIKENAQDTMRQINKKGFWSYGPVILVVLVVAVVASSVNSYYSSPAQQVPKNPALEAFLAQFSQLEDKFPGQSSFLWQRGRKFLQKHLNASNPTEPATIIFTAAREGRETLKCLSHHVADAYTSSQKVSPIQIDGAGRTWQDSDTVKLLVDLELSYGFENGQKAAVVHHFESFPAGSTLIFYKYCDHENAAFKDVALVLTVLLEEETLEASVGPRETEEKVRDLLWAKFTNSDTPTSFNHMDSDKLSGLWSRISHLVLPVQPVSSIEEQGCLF
# [6] = E. coli growth modulation, two-sided OD650, primary screen, E. coli filamentation project, strain DRC41, 24 h (AID 1093); conditions: OD650, 24 h, higher = more signal, called active from +8 up or from −8 down;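 also: MC1000 strain lacking acrAB efflux and sulA so SOS filamentation is blocked; test concentration not given here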
# [7] = small-molecule microarray binders of probe aLefty2, primary screen, biochemical, biotinylated probe, 635/667 nm fluorescence (AID 1094); conditions: higher = more signal;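 also: score merges spot fluorescence near 667 nm with spot signal-to-noise ratio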
# [8] = test system: Noggin (protein binding on small-molecule microarray); assay: Noggin binders on small-molecule microarray, primary screen, biochemical, 635/667 nm fluorescence (AID 1095); conditions: 635 nm fluorescence, higher = more signal;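 also: score merges 667 nm feature fluorescence with signal to noise over triplicate slides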
# [9] = target: Neurogenic locus notch homolog protein 3 (Homo sapiens) (UniProt Q9UM47); assay: NOTCH3 binders on small-molecule microarray, primary screen, biochemical, 635/667 nm fluorescence (AID 1096); conditions: NOTCH3 binding, 635 nm fluorescence, higher = more signal
# Sequence of Neurogenic locus notch homolog protein 3 (Homo sapiens) (Q9UM47 whole entry, looked up): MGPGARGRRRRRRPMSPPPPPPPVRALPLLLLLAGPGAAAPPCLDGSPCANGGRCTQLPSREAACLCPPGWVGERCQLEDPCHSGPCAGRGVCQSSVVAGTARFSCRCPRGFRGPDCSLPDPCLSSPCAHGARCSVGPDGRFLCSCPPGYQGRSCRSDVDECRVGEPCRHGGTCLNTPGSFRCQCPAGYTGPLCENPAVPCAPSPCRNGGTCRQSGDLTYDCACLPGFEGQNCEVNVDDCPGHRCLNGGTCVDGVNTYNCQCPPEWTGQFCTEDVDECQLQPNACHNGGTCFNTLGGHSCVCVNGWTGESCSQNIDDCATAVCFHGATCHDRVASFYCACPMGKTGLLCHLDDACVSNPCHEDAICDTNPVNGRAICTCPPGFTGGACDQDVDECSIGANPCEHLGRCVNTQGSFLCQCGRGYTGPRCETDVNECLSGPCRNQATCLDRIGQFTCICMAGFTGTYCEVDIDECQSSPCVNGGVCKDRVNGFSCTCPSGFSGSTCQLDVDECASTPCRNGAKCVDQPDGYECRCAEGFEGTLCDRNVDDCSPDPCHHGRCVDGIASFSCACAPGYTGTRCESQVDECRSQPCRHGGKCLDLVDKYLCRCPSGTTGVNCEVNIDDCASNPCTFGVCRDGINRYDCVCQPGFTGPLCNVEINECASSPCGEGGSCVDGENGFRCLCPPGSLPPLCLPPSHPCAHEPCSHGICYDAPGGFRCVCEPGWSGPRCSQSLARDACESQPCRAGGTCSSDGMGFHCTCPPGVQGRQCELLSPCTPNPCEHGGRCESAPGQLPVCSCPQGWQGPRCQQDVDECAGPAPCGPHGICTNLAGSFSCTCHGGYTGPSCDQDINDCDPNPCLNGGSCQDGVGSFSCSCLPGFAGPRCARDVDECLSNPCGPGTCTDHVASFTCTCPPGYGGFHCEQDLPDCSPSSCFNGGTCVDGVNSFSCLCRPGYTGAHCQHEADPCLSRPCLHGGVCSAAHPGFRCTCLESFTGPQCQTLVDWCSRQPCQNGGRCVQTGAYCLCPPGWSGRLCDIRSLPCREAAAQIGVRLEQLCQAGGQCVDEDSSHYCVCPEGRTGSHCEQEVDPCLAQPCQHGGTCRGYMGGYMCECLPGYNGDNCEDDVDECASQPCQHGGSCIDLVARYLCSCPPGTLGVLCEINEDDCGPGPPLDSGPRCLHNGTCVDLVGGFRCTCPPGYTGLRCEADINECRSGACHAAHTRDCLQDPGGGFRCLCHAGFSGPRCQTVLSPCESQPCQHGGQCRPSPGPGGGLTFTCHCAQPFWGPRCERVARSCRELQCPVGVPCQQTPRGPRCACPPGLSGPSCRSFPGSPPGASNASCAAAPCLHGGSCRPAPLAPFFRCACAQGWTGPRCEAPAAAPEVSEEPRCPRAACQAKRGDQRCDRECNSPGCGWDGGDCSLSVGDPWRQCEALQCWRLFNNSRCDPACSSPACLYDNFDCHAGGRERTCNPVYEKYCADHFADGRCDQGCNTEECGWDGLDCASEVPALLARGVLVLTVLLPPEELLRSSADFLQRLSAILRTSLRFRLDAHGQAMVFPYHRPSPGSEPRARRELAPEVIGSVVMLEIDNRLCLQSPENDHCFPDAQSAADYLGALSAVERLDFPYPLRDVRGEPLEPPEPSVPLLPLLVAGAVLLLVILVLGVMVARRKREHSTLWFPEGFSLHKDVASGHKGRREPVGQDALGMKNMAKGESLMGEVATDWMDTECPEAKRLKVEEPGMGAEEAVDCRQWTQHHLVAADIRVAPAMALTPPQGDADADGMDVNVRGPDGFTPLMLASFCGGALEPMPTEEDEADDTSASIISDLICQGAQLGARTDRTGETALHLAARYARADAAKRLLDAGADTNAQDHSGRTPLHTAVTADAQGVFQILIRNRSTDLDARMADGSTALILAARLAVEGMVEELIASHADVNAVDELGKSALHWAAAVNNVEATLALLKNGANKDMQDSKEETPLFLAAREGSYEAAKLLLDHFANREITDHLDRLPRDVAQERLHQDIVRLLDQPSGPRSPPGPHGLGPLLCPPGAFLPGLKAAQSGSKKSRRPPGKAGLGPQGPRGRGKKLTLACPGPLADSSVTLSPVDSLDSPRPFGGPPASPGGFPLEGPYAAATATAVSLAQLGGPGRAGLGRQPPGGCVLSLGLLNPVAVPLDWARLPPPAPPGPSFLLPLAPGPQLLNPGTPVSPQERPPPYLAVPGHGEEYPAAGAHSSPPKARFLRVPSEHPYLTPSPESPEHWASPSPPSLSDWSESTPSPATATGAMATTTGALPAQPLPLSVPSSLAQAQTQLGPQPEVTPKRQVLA
# [10] = small-molecule microarray binders of probe aEGFR, primary screen, biochemical, biotinylated probe, 635/667 nm fluorescence (AID 1097); conditions: higher = more signal;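 also: probe is a biotinylated anti-EGFR antibody binding compounds printed on slides; score combines fluorescence near 667 nm and signal to noise of each spot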
# [11] = test system: Plasmodium falciparum Sir2 (PF13_0152, Sir2A); assay: pfSir2 binders on small-molecule microarrays, primary screen, biochemical, small-molecule microarray, 635 nm fluorescence (AID 1098); conditions: small-molecule microarray binding, fluorescence 635 nm; higher = more signal;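 also: score merges spot fluorescence intensity with its signal-to-noise ratio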
# [12] = small-molecule microarray binders of probe aDKK1, primary screen, biochemical, biotinylated probe, 635/667 nm fluorescence (AID 1099); conditions: higher = more signal;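 also: score merges 667nm spot fluorescence with signal to noise across triplicate slides; reference of the scale not given here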
# [13] = small-molecule microarray binders of probe aCHRDL2, primary screen, biochemical, biotinylated probe, 635/667 nm fluorescence (AID 1100); conditions: higher = more signal
# [14] = splicing luciferase reporter signal modulators, primary screen, spliceosome inhibition project, cell-based, HEK293, splice +/- reporter (AID 1101); conditions: luminescence, 24 h, higher = more signal, called active from +8 up or from −8 down;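 also: HEK293 cells carrying a splicing-competent luciferase reporter gene; test concentration not given here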
# [15] = target: Fibroblast growth factor 10 (Homo sapiens) (UniProt O15520); assay: FGF10 binders on small-molecule microarrays, primary screen, biochemical, small-molecule microarray, 635 nm fluorescence (AID 1102); conditions: FGF10 binding, fluorescence 635 nm, higher = more signal
# Sequence of Fibroblast growth factor 10 (Homo sapiens) (O15520 whole entry, looked up): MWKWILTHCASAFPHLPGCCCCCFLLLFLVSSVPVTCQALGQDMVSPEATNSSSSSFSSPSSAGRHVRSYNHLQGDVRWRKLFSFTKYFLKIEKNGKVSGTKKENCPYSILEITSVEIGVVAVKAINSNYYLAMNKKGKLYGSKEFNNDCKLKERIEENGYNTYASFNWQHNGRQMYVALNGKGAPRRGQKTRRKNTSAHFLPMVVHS
# [16] = test system: glycogen synthase kinase-3 (GSK3A per assay name; protocol says GSK3B); assay: GSK3 binders on small-molecule microarrays, primary screen, biochemical, small-molecule microarray, 635 nm fluorescence, GSK3A (AID 1103); conditions: small-molecule microarray binding, fluorescence 635 nm; higher = more signal; also: the record names both GSK3A and GSK3B
# [17] = target: Epidermal growth factor receptor (Homo sapiens) (UniProt P00533); assay: EGFR binders on small-molecule microarrays, primary screen, biochemical, small-molecule microarray, 635 nm fluorescence (AID 1104); conditions: EGFR binding, higher = more signal;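 also: score merges 667 nm emission intensity with spot signal to noise over triplicate slides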
# Sequence of Epidermal growth factor receptor (Homo sapiens) (P00533 whole entry, looked up): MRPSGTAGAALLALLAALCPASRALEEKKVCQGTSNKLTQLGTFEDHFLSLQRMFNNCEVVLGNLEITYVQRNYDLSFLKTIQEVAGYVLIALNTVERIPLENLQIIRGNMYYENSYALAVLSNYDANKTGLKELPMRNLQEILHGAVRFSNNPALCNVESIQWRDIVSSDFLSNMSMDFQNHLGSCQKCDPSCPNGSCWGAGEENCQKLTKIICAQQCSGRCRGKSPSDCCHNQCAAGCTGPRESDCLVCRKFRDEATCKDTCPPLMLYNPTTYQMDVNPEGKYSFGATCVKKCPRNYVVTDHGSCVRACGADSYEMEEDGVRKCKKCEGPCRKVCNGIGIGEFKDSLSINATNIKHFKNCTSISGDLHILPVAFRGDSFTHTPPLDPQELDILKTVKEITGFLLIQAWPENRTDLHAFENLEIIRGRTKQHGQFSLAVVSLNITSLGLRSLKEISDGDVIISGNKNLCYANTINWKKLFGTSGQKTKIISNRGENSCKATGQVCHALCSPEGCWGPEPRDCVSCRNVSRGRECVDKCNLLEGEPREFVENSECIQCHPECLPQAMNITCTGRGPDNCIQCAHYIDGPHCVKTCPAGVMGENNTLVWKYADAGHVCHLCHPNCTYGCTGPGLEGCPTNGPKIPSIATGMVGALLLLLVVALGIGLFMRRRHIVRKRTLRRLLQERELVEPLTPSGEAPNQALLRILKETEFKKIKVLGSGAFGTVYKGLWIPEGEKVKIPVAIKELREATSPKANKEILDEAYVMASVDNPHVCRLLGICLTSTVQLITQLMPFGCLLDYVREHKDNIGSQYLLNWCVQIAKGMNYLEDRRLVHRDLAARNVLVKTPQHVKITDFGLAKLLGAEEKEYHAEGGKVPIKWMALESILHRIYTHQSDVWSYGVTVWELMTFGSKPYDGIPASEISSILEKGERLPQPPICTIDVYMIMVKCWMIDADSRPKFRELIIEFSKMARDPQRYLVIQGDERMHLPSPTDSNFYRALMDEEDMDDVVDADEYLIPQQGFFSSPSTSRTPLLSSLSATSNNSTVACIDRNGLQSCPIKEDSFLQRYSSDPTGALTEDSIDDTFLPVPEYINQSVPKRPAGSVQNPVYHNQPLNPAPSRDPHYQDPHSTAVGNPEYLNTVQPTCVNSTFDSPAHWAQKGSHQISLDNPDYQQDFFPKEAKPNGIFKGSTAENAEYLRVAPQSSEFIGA
# [18] = target: Follistatin-related protein 3 (Homo sapiens) (UniProt O95633); assay: FSTL3 binders on small-molecule microarrays, primary screen, biochemical, small-molecule microarray, 635 nm fluorescence (AID 1105); conditions: FSTL3 binding, higher = more signal;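 also: score merges emission near 667 nm and signal to noise per printed spot across three slides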
# Sequence of Follistatin-related protein 3 (Homo sapiens) (O95633 whole entry, looked up): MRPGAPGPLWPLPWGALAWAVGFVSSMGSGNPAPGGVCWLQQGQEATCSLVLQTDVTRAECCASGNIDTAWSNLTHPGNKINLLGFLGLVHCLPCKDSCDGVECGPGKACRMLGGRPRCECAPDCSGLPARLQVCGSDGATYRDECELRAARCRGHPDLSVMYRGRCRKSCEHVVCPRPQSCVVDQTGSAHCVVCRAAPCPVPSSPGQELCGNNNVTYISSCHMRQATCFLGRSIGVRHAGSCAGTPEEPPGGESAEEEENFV
# [19] = target: Dickkopf-related protein 1 (Homo sapiens) (UniProt O94907); assay: DKK1 binders on small-molecule microarrays, primary screen, biochemical, small-molecule microarray, 635 nm fluorescence scan (AID 1106); conditions: DKK1 binding, higher = more signal;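 also: score merges emission near 667 nm with signal to noise over three replicate slides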
# Sequence of Dickkopf-related protein 1 (Homo sapiens) (O94907 whole entry, looked up): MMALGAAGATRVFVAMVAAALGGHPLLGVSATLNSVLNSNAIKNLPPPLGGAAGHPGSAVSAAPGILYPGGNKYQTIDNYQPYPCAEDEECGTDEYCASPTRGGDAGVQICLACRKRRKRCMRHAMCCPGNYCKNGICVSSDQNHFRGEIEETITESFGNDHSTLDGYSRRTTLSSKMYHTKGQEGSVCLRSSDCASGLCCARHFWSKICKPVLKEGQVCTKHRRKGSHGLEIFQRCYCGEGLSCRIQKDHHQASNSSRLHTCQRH
# [20] = test system: Inhibin beta A chain (activin A); assay: INHBA (activin A) binders on microarrays, primary screen, biochemical, small-molecule microarray, 635 nm fluorescence scan (AID 1107); conditions: small-molecule microarray binding, higher = more signal;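 also: mouse activin A protein probed at 4.33 µg/mL on printed slides; score merges bound-protein fluorescence near 667 nm with spot signal-to-noise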
Structure (SMILES),composite z-score [1],z-score [2],z-score [3],z-score [4],composite z-score [5],z-score [6],composite z-score [7],composite z-score [8],composite z-score [9],composite z-score [10],composite z-score [11],composite z-score [12],composite z-score [13],z-score [14],composite z-score [15],composite z-score [16],composite z-score [17],composite z-score [18],composite z-score [19],composite z-score [20]
COc1ccc([Si](C)(C)[C@@H]2[C@@H](CCO)O[C@]3(C(=O)N(Cc4ccccc4)c4ccc(N5C(=O)c6ccccc6Oc6ccccc65)cc43)[C@H]2C)cc1,0.182,1.32 (inactive),0.381 (inactive),8.27 (active),1.21,1.13 (inactive),-0.136,0.245,0.057,-0.19,0.0104,-0.171,0.462,-1.28 (inactive),-0.673,-1.02,-1.04,-0.398,-0.328,-0.0458
CCCC=C(CCC)[C@@H](NC(=O)c1ccccc1)c1ccc(C(=O)OC)cc1,0.661,-0.532 (inactive),-1.5 (inactive),-0.938 (inactive),2.56,0.689 (inactive),0.688,0.748,0.997,0.23,0.578,0.374,-0.0902,-1.98 (inactive),1,0.294,0.891,0.806,0.162,0.613
CC(C)CNC(=O)[C@@]1(C)c2ccccc2C(=O)N(Cc2cc(F)cc(C(F)(F)F)c2)[C@H]1c1ccc(CO)cc1,1.56,-1.08 (inactive),-0.428 (inactive),-0.629 (inactive),2.6,0.149 (inactive),-0.0172,0.602,0.616,-0.165,0.972,-0.162,0.35,0.451 (inactive),0.398,0.729,0.181,0.379,0.343,0.938
CCCCCN1CC=CC23O[C@@H]4C=CCOC(=O)[C@@H]4[C@H]2C(=O)N(CCCCCO)[C@@H]3C1=O (stereo not given in full),0.421,-1.16 (inactive),0.249 (inactive),-1.02 (inactive),1.59,2.58 (inactive),-0.121,-0.361,0.103,-0.167,1.37,-0.181,0.398,-0.522 (inactive),-0.893,-1.15,-0.728,-0.52,-0.63,0.676
CN1C(=O)C2C(C1=O)C1C=C(c3ccc(CO)cc3)C2C(c2cccs2)N1C (stereo not given),-0.27,-0.208 (inactive),-2.24 (inactive),1.33 (inactive),0.989,1.24 (inactive),-0.072,-0.518,-0.133,0.637,0.609,0.0014,0.381,-0.516 (inactive),-0.0606,0.378,-0.2,-0.164,-0.0556,0.779
COCCOC(=O)N1C(=O)[C@@]2(c3cc(C#CC4(O)CCCCCC4)ccc31)[C@H](c1ccccc1OCCO)N1[C@H](c3ccccc3)[C@H](c3ccccc3)OC(=O)[C@H]1[C@@H]2C(=O)N1CCCCCCC1,1.54,1.94 (inactive),1.26 (inactive),3.54 (inactive),3.47,0.0805 (inactive),1.31,1.75,1.1,-0.0351,1.56,2.22,1.43,-0.901 (inactive),0.846,0.502,0.638,1.5,1.09,1.71
COc1ccc(CCNC(=O)[C@@H]2c3ccccc3C(=O)N(CC34CC5CC(CC(C5)C3)C4)[C@H]2c2ccc(CO)cc2)cc1,1.12,-0.543 (inactive),-0.817 (inactive),-0.13 (inactive),2.45,0.573 (inactive),-0.297,1.92,1.06,-0.0828,0.959,-0.0038,0.309,-1.02 (inactive),1.06,0.406,0.277,0.644,0.323,0.64
COc1ccc(CCNC(=O)[C@@]2(C)c3ccccc3C(=O)N(Cc3cc(C(F)(F)F)cc(C(F)(F)F)c3)[C@H]2c2ccc(CO)cc2)cc1,1.53,0.182 (inactive),-0.836 (inactive),1.09 (inactive),1.7,1.02 (inactive),0.795,0.179,0.0336,0.577,0.569,1.64,1.02,-0.926 (inactive),0.329,0.651,0.875,0.371,0.338,-0.307
O=C1C2C=CC(C(O)C(c3ccccc3)c3ccccc3)N(Nc3ccccc3)C2C(=O)N1c1ccccc1 (stereo not given),1.55,0.838 (inactive),0.0855 (inactive),0.281 (inactive),3.23,-1.15 (inactive),0.0731,0.351,1.03,0.056,1.46,0.467,0.741,-0.384 (inactive),0.68,1.32,0.385,1.44,-0.42,0.221
COCCOC(=O)N1C(=O)[C@@]2(c3cc(C#CC4(O)CCCCCC4)ccc31)[C@H](C(=O)N1CCc3cc(OC)c(OC)cc3C1)[C@H]1C(=O)O[C@H](c3ccccc3)[C@H](c3ccccc3)N1[C@@H]2c1ccc(O)cc1,1.54,0.449 (inactive),-0.929 (inactive),1.7 (inactive),2.96,1.55 (inactive),-0.0699,1.44,1.05,1.04,0.974,0.142,0.248,0.543 (inactive),1.02,1.32,0.648,1.02,0.639,0.122
O=C1C2C=CC(C(O)c3cccc(O)c3)N(Nc3ccccc3F)C2C(=O)N1c1ccccc1 (stereo not given),0.788,-25 (active),-8.06 (active),-1.5 (inactive),1.88,1.94 (inactive),-0.192,-0.171,0.552,-0.13,1.86,-0.143,0.247,-3.1 (inactive),-0.177,-0.127,-0.175,0.338,-0.128,0.452
CC(C)CNC(=O)[C@@H]1c2ccccc2C(=O)N(Cc2ccccc2Cl)[C@H]1c1ccc(CO)cc1,-0.469,-0.691 (inactive),-0.354 (inactive),-0.332 (inactive),3.09,0.534 (inactive),0.0529,-1.04,-1.08,-0.239,1.29,0.495,0.959,0.587 (inactive),-0.765,0.729,-0.519,-0.644,-1.17,-0.114
